Common to all, as to assay: NCI-60 one-dose screen, 48 h (100 = growth as untreated, 0 = no growth, -100 = all killed)
Holding throughout (conditions): 10 µM unless noted

For test [1], the system named is HCT-15 colon.
Test [2] has as its system HT29 colon.
The test system of test [3] is SNB-75 CNS.
Test [4] has as its system SNB-19 CNS.
Test [5] deals with PC-3 prostate.
For test [6], the system named is SK-MEL-5 melanoma.
The subject of test [7] is UACC-62 melanoma.
The test system of test [8] is LOX IMVI melanoma.
For test [9], the system named is SK-MEL-28 melanoma.
The test system of test [10] is U251 CNS.

About 83,000 compounds went through this panel and 20% of them were active in at least one assay; those are over-represented in the sample as a whole.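 Interpretation: 100, growth as untreated; towards 0, rising growth inhibition; 0, no net growth; 0 to -100, cell death. Compounds scoring below 10 were considered active.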 A number with no mark means an inactive call. Activity calls are given as the source filed them.

As to `CC(NC(N)=S)c1ccccc1` (stereo not drawn), the growth in test [1] was 104%; in test [2], 110%; in test [3], 95.1%; in [4], 102%; in [5] it was 108%; in [6] it was 99.6%. Further, the values for the growth in test [7], in test [8] and in test [9] were 101%, 85% and 110%, respectively.

For `CC1c2ccccc2-c2ccccc2N1C` (stereo not drawn), the growth in test [1] is 102%; in test [2], 102%; in [3] it was 105%; in test [4], 97.3%; in test [5], 83.9%; in test [6], 107%. Also, the results for the growth in [7], in [8] and in test [9] were 86.6%, 94.6% and 119%, respectively.

Turning to `Cc1ccc(-c2c3c(N)nc(-c4ccncc4)nc3nc3c2c(C)nn3-c2ccccc2)cc1`, the growth is 45% in [1]; 21.8% in test [2]; 22.5% in test [3]; 88.4% in test [4]; 62.8% in [5]; 55.3% in test [6]. Also, the results for the growth in test [7], in test [8] and in test [9] were 58.3%, 8.73% (active) and 30.4%, respectively.

With `Cc1ccccc1NC(=O)NC(CC(N)=O)c1ccc2c(c1)nc(-c1cccc(Oc3ccc(C(C)(C)C)cc3)c1)n2CCCN1CCCCC1C` (stereo not drawn), the growth in [1] is 92.3%; in test [2], -34.6% (active); in [3] it was 62.5%; in test [4] it was 46.2%; in [5], 29.7%; in [6] it was -73% (active). Also, the growth in [7] was 82.7%; in [8], -73% (active); in [9] it was -71.7% (active).

Take `Cc1ccc(C2=Nc3c(ccc4c(C)c(C)c(=O)oc34)OC2)cc1`: the growth in test [1] is 94.4%; in [2], 102%; in test [3], 95.7%; in test [4], 101%; in test [5], 88.9%; in test [6] it was 101%. Moreover, the growth in test [7] is 107%; in test [8] it was 94.5%; in [9] it was 110%.

Turning to `Cc1ccc(C(NC(=O)c2ccccc2)c2ccc3cccnc3c2O)cc1` (stereo not drawn), the growth in [1] is 28.9%; in test [2], 22.2%; in test [3] it was 33.3%; in [4] it was 19.9%; in [5], 26.1%; in [6], -42.3% (active). In addition, the growth in [7] was -8.42% (active); in [8], 11.1%; in [9], 30.8%.

With `COc1c(Br)cc(C(c2cc(Br)c(OC)c(Br)c2)c2ccccc2C(=O)O)cc1Br`, the growth in test [1] was 115%; in test [2] it was 100%; in test [3], 76.7%; in test [4], 95.9%; in test [5], 89.9%; in test [6], 100%. In addition, the growth is 97.9% in test [7], 96.6% in [8] and 112% in [9].

Regarding `Cn1cc(NC(=O)Nc2cc(C(=O)O)n(C)c2)cc1C(=O)O`, the growth in test [1] was 113%; in test [2] it was 107%; in [3], 103%; in test [4], 118%; in test [5], -76.4% (active); in test [6], 93.6%. Further, the growth in test [7] was 90%; in test [8], 98.1%; in test [9] it was 121%.

With `Cc1nn(-c2ccccc2)c2nc(N)c(C3=NCCO3)nc12`, the growth in [1] was 98%; in test [2], 100%; in test [3], 73.1%; in test [4], 100%; in test [5], 81.4%; in test [6] it was 97.4%. For the same compound, the figures for the growth in [7], in [8] and in test [9] were 96.5%, 94.7% and 103%, respectively.

In the case of `COc1cccc(CCN2C(=O)CCC3=C2CCC3=O)c1`, the growth in test [1] is 108%; in test [2] it was 106%; in test [3], 84.4%; in test [4], 102%; in test [5] it was 93.5%; in test [6], 98.2%. For the same compound, the results for the growth in test [7], in [8] and in [9] were 97.8%, 97.9% and 111%, respectively.

Regarding `COc1cc(OC)c2c(c1Cl)O[C@]1(C2=O)C(OCc2ccccc2)=CC(=O)C[C@H]1C`, the growth in [1] is 15.7%; in test [2], 7.63% (active); in [3] it was 24.2%; in test [4], 36.2%; in test [5], 6.5% (active); in [6], -75% (active). Moreover, the figures for the growth in test [7], in test [8] and in test [9] were 6.94% (active), 17.9% and 16.4%, respectively.

In the case of `O=C1/C(=C/c2ccccc2Cl)CCc2ccccc21`, the growth is 104% in [1]; 97.2% in [2]; 105% in [3]; 89.7% in [4]; 95.6% in test [5]; 102% in test [6]. For the same compound, the growth was 94.2% in test [7], 91.7% in test [8] and 101% in [9].

On to `Cc1cn(C(C=O)OC(C=O)CO)c(=O)[nH]c1=O` (stereo not drawn), for which the growth in test [1] was 102%; in test [2] it was 110%; in test [3], 75.1%; in test [4] it was 101%; in test [5] it was 102%; in test [6], 105%. Moreover, the growth in test [7] is 106%; in test [8], 103%; in test [9], 99.1%.

With `CC1CC=CCC1C1OCC(C)(C)CO1` (stereo not drawn), the growth is 97.9% in test [1]; 109% in [2]; 90% in test [3]; 102% in test [4]; 94.9% in test [5]; 104% in test [6]. The growth in [7] was 102%; in test [8], 69.9%; in test [9], 105%.

With `CC(=O)c1nn(-c2ccccc2)c(=Nc2ccccc2)cc1C`, the growth in [1] was 93.9%; in test [2], 95.5%; in [3], 76.2%; in [4] it was 92.4%; in [5] it was 80.3%; in [6], 98.9%. Further, the values for the growth in [7], in [8] and in [9] were 94.8%, 98.4% and 109%, respectively.

Regarding `O=C(O)C1C(c2ccccc2)c2ccccc2C(O)C1CO` (stereo not drawn), the growth in test [1] is 98.2%; in [2], 106%; in [3], 80.7%; in [4], 99.8%; in test [5], 91.5%; in test [6], 107%. Besides, the values for the growth in test [7], in test [8] and in test [9] were 95.3%, 103% and 111%, respectively.

Consider `COc1cc(/C=C/C(=O)C(C(=O)/C=C/c2ccc(OC(=O)CCNC34CC5CC(CC(C5)C3)C4)c(OC)c2)C(=O)CCNC23CC4CC(CC(C4)C2)C3)ccc1OC(=O)CCNC12CC3CC(CC(C3)C1)C2` (stereo not drawn), for which the growth in [1] is -18.2% (active); in test [2] it was -71.6% (active); in test [3], -32.3% (active); in test [4] it was 39.2%; in [5], 13.6%; in test [6], -36.8% (active). Further, the growth was 20.2% in [7], -72.7% (active) in [8] and -8.59% (active) in [9].

Turning to `Cc1cc(C)c2c(N)c3cccc(C)c3nc2n1`, the growth in test [1] was 10.4%; in test [2] it was 0.696% (active); in [3] it was 10.4%; in test [4], 18.6%; in [5], -4.42% (active); in [6], -38.7% (active). Further, the values for the growth in test [7], in test [8] and in test [9] were -45.8% (active), 1.49% (active) and -9.8% (active), respectively.

For `CCc1nn2c(-c3ccc(Cl)cc3C)c(-c3cc(OC)c(OC)c(OC)c3)nc2s1`, the growth in test [1] was 69.8%; in [2], 66.8%; in test [3], 3.79% (active); in [4], 56.8%; in test [5], 64.1%; in test [6] it was 70.3%. In addition, the values for the growth in test [7], in [8] and in test [9] were 60%, 77.1% and 80.8%, respectively.

Take `COc1cc(NC(=O)NCc2ccco2)ccc1-c1ccc(NC(=O)NCc2ccco2)cc1OC`: the growth in [1] was 48.7%; in [2], 33.7%; in test [3] it was 65.3%; in [4] it was 72.9%; in test [5], 33.6%; in test [6] it was 30.6%. Moreover, the growth in [7] is 45.3%; in test [8], 45.4%; in test [9], 79.8%.

Consider `Cn1c(N2N=C(c3ccc(Cl)cc3)CC2c2ccccc2)nc(-c2ccccc2)c(C#N)c1=O` (stereo not drawn), for which the growth is 80% in [1]; 79.3% in test [2]; 91.4% in test [3]; 88.8% in test [4]; 49.7% in test [5]; 54.7% in test [6]. Further, the growth in [7] was 58.9%; in [8], 70.9%; in [9], 94.5%.

Consider `O=C1NC(=O)/C(=C\c2ccco2)S1`, for which the growth in [1] was 100%; in [2], 114%; in test [3], 97.7%; in [4] it was 101%; in test [5], 101%; in [6] it was 99.9%. In addition, the growth in test [7] was 91.7%; in [8] it was 91.5%; in test [9] it was 113%.

Regarding `CSc1nc2nc3c(nc2c(=O)n1C)C(=O)c1ccccc1C3=O`, the growth in test [1] is -72.1% (active); in [2], -21.1% (active); in test [3], -98.3% (active); in test [4], -66.2% (active); in [5], -6.56% (active); in test [6], -96.4% (active). Also, the growth is -68.2% (active) in test [7], -70.9% (active) in test [8] and -60.7% (active) in test [9].

On to `N=C1c2nc3n(c2C(=O)c2nc4n(c21)CCCCC4)CCCCC3`, for which the growth in [1] is 109%; in [2], 106%; in test [3], 105%; in [4], 113%; in test [5] it was 113%; in test [6] it was 88.7%. Also, the growth in test [7] was 110%; in test [8] it was 92%; in test [9], 118%.

`CC(=O)/C(=C/c1ccc(Cl)cc1)C(=O)c1ccccc1`: the growth was 79.3% in test [1]; 78.9% in test [2]; 81.6% in [3]; 91.1% in test [4]; 68.5% in [5]; 94.2% in test [6]. The growth was 82.1% in [7], -43.9% (active) in [8] and 95.5% in test [9].

For the compound `Oc1c(N=Nc2nn[nH]n2)ccc2ccccc12`, the growth in test [1] is 68.2%; in [2], 81.8%; in test [3], 143%; in test [4] it was 92.6%; in [5], 67.6%; in test [6] it was 38.4%. Besides, the growth is 77% in test [7], 78% in test [8] and 94.6% in test [9].

Turning to `Cc1cc(=O)oc2cc(OCCn3c(C)nn(-c4ccc(Cl)cc4)c3=O)ccc12`, the growth in test [1] is 17.7%; in test [2], 0.696% (active); in test [3] it was 20.4%; in test [4] it was 54.5%; in test [5] it was 48.5%; in test [6], 10.8%. For the same compound, the growth was 43.3% in [7], 48% in test [8] and 40.8% in test [9].

In the case of `O=C(Nc1ccc(Cl)cc1)Nc1ccccc1CNc1nc(Nc2ccc(OCCN3CCCC3)cc2)ncc1Cl`, the growth was 6.28% (active) in test [1]; 0.197% (active) in [2]; -17% (active) in test [3]; 42% in test [4]; -8.19% (active) in [5]; 50.2% in [6]. In addition, the growth was 99.3% in [7], -95.1% (active) in test [8] and -77.7% (active) in test [9].

Consider `FC(F)(F)c1cc(-c2nnc3n2N=C(N2CCCC2)CS3)cc(C(F)(F)F)c1`, for which the growth is 96.9% in test [1]; 86.2% in test [2]; 29.6% in test [3]; 65.4% in test [4]; 69.1% in test [7]; 84.3% in test [8]. For the same compound, in test [9], the growth is 101%.

For `Cc1ccc(C(=O)Cc2ccccc2)c(O)c1`, the growth in test [1] is 102%; in test [2], 110%; in [3] it was 97.8%; in test [10] it was 98.9%; in [5] it was 99.8%; in test [6], 108%. For the same compound, the growth was 90.4% in test [7], 98% in [8] and 117% in test [9].

Source of the values: PubChem BioAssay (NCI).
